{
  "source": "PubChem BioAssay (NCATS)",
  "note": "A number with no mark means an inactive call. Records with an inconclusive call do not appear. Active and inactive are the calls of the source. Unless noted, calls come from the whole dose curve; as a rule, active = well fitted curve in the direction sought with a large enough effect; inconclusive = small, poorly fitted or top-dose-only effect, or another doubt; inactive = no such curve, though single readings can be large; an effect the other way counts as inactive or inconclusive.",
  "data": [
    {"system": "not listed separately", "assay": "Validation screen for small molecules that induce genotoxicity in human embryonic kidney (HEK293T) cells expressing luciferase-tagged ELG1 (AID 493106); note: potency is the fitted concentration of half-maximal effect; for activity change, positive = ELG1 induction: 0% is about no effect", "conditions": "luminescence; series mostly up to 46.1 µM; activity change, positive = ELG1 induction: at the top concentration", "method_in_brief": "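qHTS format; 2,000 HEK293T ELG1-luc cells/well; 23 nL compound via pin tool; 16 hr, 37 °C/5% CO2; ONE-Glo, 30 min RT; luminescence read.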", "units": {"activity change, positive = ELG1 induction": "%"}, "values": [
      {"smiles": "NC(=O)c1cn(Cc2c(F)cccc2F)nn1", "activity change, positive = ELG1 induction": -5.87},
      {"smiles": "CN1CCN(CC(=O)N2c3ccccc3C(=O)Nc3cccnc32)CC1", "activity change, positive = ELG1 induction": -5.57},
      {"smiles": "COc1ccc2c(c1OC)C(=O)O[C@@H]2[C@H]1c2c(cc3c(c2OC)OCO3)CCN1C", "activity change, positive = ELG1 induction": -4.97},
      {"smiles": "COc1ccc([C@@H]2Sc3ccccc3N(CCN(C)C)C(=O)[C@@H]2OC(C)=O)cc1", "activity change, positive = ELG1 induction": -9.12},
      {"smiles": "CCOC(=O)C1=C(C)NC(C)=C(C(=O)OC)C1c1cccc([N+](=O)[O-])c1", "note": "(stereo not given)", "activity change, positive = ELG1 induction": -14.6},
      {"smiles": "CC(C)COCC(CN(Cc1ccccc1)c1ccccc1)N1CCCC1", "note": "(stereo not given)", "activity change, positive = ELG1 induction": 2.47},
      {"smiles": "CN(C)C(=O)Oc1ccc[n+](C)c1", "activity change, positive = ELG1 induction": -5.96},
      {"smiles": "CCCC(C(=O)OCCN(CC)CC)(c1ccccc1)c1ccccc1", "activity change, positive = ELG1 induction": -15.8},
      {"smiles": "COC(=O)C1=C(C)NC(C)=C(C(=O)OC(C)(C)CN(C)CCC(c2ccccc2)c2ccccc2)C1c1cccc([N+](=O)[O-])c1", "note": "(stereo not given)", "activity change, positive = ELG1 induction": -17.1},
      {"smiles": "CCn1ccnc1CC1COc2ccccc2O1", "note": "(stereo not given)", "activity change, positive = ELG1 induction": 0.0301},
      {"smiles": "NC1=NCC2c3ccccc3Cc3ccccc3N12", "note": "(stereo not given)", "activity change, positive = ELG1 induction": -7.13},
      {"smiles": "Cc1nc2c([nH]1)c(=O)n(C)c(=O)n2Cc1ccco1", "activity change, positive = ELG1 induction": 2.68},
      {"smiles": "COc1cc(C(=O)OCCCN2CCCN(CCCOC(=O)c3cc(OC)c(OC)c(OC)c3)CC2)cc(OC)c1OC", "Potency": "16.4 µM (active)"},
      {"smiles": "C[C@]12CC[C@@H]3c4ccc(O)cc4C[C@@H](CCCCCCCCCS(=O)CCCC(F)(F)C(F)(F)F)[C@H]3[C@@H]1CC[C@@H]2O", "note": "(stereo not given in full)", "activity change, positive = ELG1 induction": -11.7},
      {"smiles": "Cc1nc2ccccn2c(=O)c1CCN1CCC(C(=O)c2ccc(F)cc2)CC1", "activity change, positive = ELG1 induction": -8.94},
      {"smiles": "Cc1cccc(C)c1NC(=O)C(C)N", "note": "(stereo not given)", "activity change, positive = ELG1 induction": -8.34},
      {"smiles": "C#CCN(C)CCCOc1ccc(Cl)cc1Cl", "activity change, positive = ELG1 induction": 3.07},
      {"smiles": "CC(C)[N+](C)(CCOC(=O)C1c2ccccc2Oc2ccccc21)C(C)C", "activity change, positive = ELG1 induction": -6.59},
      {"smiles": "COc1ccc(CN(CCN(C)C)c2ccccn2)cc1", "activity change, positive = ELG1 induction": -8.1},
      {"smiles": "CN1C[C@H](C(=O)N[C@]2(C)O[C@@]3(O)[C@@H]4CCCN4C(=O)[C@H](Cc4ccccc4)N3C2=O)C[C@@H]2c3cccc4[nH]cc(c34)C[C@H]21", "activity change, positive = ELG1 induction": -6.41},
      {"smiles": "CC(=O)[C@@]1(O)CC[C@H]2[C@@H]3CCC4=CC(=O)CC[C@]4(C)[C@H]3CC[C@@]21C", "activity change, positive = ELG1 induction": -11.2},
      {"smiles": "CNC1(C)C2CCC(C2)C1(C)C", "note": "(stereo not given)", "activity change, positive = ELG1 induction": 1.66},
      {"smiles": "CCOC(=O)C1=C(C)NC(C)=C(C(=O)OC)C1c1cccc(Cl)c1Cl", "note": "(stereo not given)", "activity change, positive = ELG1 induction": -14.1},
      {"smiles": "CCCCNc1c(C(=O)OCC)c(C)nc2c1cnn2CC", "activity change, positive = ELG1 induction": -9.39},
      {"smiles": "CC1=C(C)C(=O)C(CCCCC#CCCCC#CCO)=C(C)C1=O", "activity change, positive = ELG1 induction": -11.3},
      {"smiles": "CN1C(=O)CC[C@H]1c1cccnc1", "activity change, positive = ELG1 induction": -6.68},
      {"smiles": "Cc1nc2sccn2c(=O)c1CCN1CCC(=C(c2ccc(F)cc2)c2ccc(F)cc2)CC1", "activity change, positive = ELG1 induction": -10.7},
      {"smiles": "CN(C)CCCN1c2ccccc2Sc2ccc(C(F)(F)F)cc21", "activity change, positive = ELG1 induction": -14.1},
      {"smiles": "C[C@@H](O)[C@H]1C(=O)N2C(C(=O)O)=C(SCCN=CN)C[C@H]12", "activity change, positive = ELG1 induction": -5.33},
      {"smiles": "CN(C)[C@@H]1C(=O)C(C(N)=O)=C(O)[C@@]2(O)C(=O)C3=C(O)c4c(O)ccc(Cl)c4[C@@H](O)[C@H]3C[C@@H]12", "activity change, positive = ELG1 induction": 1.56},
      {"smiles": "C[C@]12CCC(=O)C=C1CC[C@@H]1[C@@H]2C(=O)C[C@@]2(C)[C@H]1CC[C@]2(O)C(=O)CO", "activity change, positive = ELG1 induction": -2.53}
    ]},
    {"target": "ATPase family AAA domain-containing protein 5 (Homo sapiens) (UniProt Q96QE3)", "sequence (Q96QE3 whole entry, looked up, the tested form may be a part)": "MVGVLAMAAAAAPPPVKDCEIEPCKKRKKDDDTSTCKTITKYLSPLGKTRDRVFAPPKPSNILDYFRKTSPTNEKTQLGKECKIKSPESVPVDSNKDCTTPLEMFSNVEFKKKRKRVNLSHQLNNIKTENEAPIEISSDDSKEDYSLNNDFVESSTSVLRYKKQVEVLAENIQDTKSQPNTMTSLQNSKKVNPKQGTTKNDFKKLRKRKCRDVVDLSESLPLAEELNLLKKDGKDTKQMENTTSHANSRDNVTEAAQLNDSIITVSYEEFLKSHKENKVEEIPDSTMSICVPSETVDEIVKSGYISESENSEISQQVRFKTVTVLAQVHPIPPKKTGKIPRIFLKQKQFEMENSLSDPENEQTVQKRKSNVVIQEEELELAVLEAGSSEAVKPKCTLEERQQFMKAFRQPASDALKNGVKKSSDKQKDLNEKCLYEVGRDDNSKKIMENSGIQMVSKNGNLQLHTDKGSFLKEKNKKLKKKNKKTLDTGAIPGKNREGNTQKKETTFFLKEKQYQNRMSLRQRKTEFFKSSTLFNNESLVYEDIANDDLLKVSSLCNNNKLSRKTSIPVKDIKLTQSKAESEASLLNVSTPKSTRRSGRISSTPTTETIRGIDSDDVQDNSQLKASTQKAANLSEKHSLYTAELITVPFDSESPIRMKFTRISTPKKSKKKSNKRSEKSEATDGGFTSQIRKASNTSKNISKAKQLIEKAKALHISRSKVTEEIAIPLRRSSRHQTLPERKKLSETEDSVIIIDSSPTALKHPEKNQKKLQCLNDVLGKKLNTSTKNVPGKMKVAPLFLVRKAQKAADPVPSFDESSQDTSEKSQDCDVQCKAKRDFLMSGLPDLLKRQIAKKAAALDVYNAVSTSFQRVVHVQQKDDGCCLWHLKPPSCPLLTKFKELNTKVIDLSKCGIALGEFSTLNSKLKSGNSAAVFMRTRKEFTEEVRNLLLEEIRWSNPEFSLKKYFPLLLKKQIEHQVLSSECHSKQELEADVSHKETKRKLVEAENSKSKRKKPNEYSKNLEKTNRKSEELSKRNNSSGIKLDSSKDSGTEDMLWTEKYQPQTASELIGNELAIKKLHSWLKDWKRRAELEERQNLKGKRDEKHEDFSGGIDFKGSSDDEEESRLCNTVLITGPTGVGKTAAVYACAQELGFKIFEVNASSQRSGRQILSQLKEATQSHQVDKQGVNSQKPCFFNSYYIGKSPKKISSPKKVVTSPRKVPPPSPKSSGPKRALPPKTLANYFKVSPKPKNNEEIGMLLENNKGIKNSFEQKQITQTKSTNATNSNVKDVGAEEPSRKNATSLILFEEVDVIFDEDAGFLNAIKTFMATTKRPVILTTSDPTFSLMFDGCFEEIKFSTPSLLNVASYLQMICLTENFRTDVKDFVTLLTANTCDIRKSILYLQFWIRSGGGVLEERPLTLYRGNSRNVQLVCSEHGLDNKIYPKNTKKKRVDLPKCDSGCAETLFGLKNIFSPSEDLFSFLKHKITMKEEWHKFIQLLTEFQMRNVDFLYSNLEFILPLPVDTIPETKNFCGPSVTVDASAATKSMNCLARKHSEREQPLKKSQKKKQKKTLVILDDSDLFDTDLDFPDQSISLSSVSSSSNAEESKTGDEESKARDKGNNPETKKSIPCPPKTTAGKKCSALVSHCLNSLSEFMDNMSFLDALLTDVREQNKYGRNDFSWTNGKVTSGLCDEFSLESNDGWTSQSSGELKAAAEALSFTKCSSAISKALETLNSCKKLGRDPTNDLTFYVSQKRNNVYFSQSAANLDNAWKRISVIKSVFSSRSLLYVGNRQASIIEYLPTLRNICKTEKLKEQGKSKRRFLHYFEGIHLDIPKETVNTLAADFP", "assay": "Validation screen for small molecules that inhibit ELG1-dependent DNA repair in human embryonic kidney (HEK293T) cells expressing luciferase-tagged ELG1 (AID 493107);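 note: cells co-treated with the DNA-damaging agent 5-fluorouridine alongside compound; % is set by controls: 0 for no effect and ±100 for the full control effect; inhibitors lower the ELG1-luciferase luminescence signal; nearly all actives have a fitted effect of over 70% in size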", "conditions": "HEK293T ELG1-luciferase level, luminescence, 5-fluorouridine co-treatment, 16 h; series mostly up to 46.1 µM; activity change, negative = decrease: at the top concentration", "method_in_brief": "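ELG1-luciferase HEK293T reporter; 5-fluorouridine + compound/DMSO, 16 hr, 37 °C, 5% CO2; ONE-Glo 30 min RT; luminescence read, qHTS format.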", "units": {"activity change, negative = decrease": "%"}, "values": [
      {"smiles": "NC(=O)c1cn(Cc2c(F)cccc2F)nn1", "activity change, negative = decrease": 9.34},
      {"smiles": "COc1ccc2c(c1OC)C(=O)O[C@@H]2[C@H]1c2c(cc3c(c2OC)OCO3)CCN1C", "activity change, negative = decrease": -17},
      {"smiles": "COc1ccc([C@@H]2Sc3ccccc3N(CCN(C)C)C(=O)[C@@H]2OC(C)=O)cc1", "activity change, negative = decrease": -9.38},
      {"smiles": "Cc1cccc(C)c1NC(=O)C(C)N", "note": "(stereo not given)", "activity change, negative = decrease": 8.31},
      {"smiles": "CC(=O)[C@@]1(O)CC[C@H]2[C@@H]3CCC4=CC(=O)CC[C@]4(C)[C@H]3CC[C@@]21C", "activity change, negative = decrease": -0.816},
      {"smiles": "C[C@@H](O)[C@H]1C(=O)N2C(C(=O)O)=C(SCCN=CN)C[C@H]12", "activity change, negative = decrease": 0.36},
      {"smiles": "CN(C)[C@@H]1C(=O)C(C(N)=O)=C(O)[C@@]2(O)C(=O)C3=C(O)c4c(O)ccc(Cl)c4[C@@H](O)[C@H]3C[C@@H]12", "activity change, negative = decrease": -0.434}
    ]},
    {"target": "Thyrotropin-releasing hormone receptor (Homo sapiens) (UniProt P34981)", "sequence (P34981 whole entry, looked up)": "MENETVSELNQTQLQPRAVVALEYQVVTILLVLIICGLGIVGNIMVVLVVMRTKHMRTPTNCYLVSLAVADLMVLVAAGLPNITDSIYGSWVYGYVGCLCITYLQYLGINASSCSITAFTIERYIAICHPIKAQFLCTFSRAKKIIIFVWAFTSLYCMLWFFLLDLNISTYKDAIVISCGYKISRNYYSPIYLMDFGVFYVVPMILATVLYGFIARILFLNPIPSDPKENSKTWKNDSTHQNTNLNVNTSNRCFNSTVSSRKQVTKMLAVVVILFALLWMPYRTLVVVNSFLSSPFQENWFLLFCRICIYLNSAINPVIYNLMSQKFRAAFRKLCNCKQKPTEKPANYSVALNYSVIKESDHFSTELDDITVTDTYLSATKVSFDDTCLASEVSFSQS", "assay": "qHTS for Small Molecule Agonists and Allosteric Enhancers of Human TRH Receptor: Validation Screen for Agonists (AID 493127;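 active = calcium activation more than 3 SD above the typical response in the agonist read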;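 note: intracellular calcium rise by fluo-8 fluorescence before TRH EC20 addition; 0% is about no effect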)", "conditions": "TRH receptor agonist cell assay; at 2 µM; active compounds read high", "method_in_brief": "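Read-out: intracellular calcium release measured kinetically by FDSS (fluo-8, ex 480/em 530 nm), 1 reading/s after a 10-cycle baseline. TRHR cells, 2000/well, cultured 18 h at 33.5C, dye-loaded at room temp. Compound-evoked positive calcium signal flags agonists.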", "units": {"activation": "%"}, "values": [
      {"smiles": "CCOC(=O)C1=C(C)NC(C)=C(C(=O)OC)C1c1cccc([N+](=O)[O-])c1", "note": "(stereo not given)", "activation": -4.62},
      {"smiles": "CC(C)COCC(CN(Cc1ccccc1)c1ccccc1)N1CCCC1", "note": "(stereo not given)", "activation": 0.812},
      {"smiles": "C[n+]1cc2c3c(ccc2c2ccc4cc5c(cc4c21)OCO5)OCO3", "activation": 2.44},
      {"smiles": "CCCC(C(=O)OCCN(CC)CC)(c1ccccc1)c1ccccc1", "activation": -7.5},
      {"smiles": "CCn1ccnc1CC1COc2ccccc2O1", "note": "(stereo not given)", "activation": 1.56},
      {"smiles": "Cc1nc2c([nH]1)c(=O)n(C)c(=O)n2Cc1ccco1", "activation": 0.812},
      {"smiles": "COc1cc(C(=O)OCCCN2CCCN(CCCOC(=O)c3cc(OC)c(OC)c(OC)c3)CC2)cc(OC)c1OC", "activation": 0.688},
      {"smiles": "Cc1nc2ccccn2c(=O)c1CCN1CCC(C(=O)c2ccc(F)cc2)CC1", "activation": 1.44},
      {"smiles": "C#CCN(C)CCCOc1ccc(Cl)cc1Cl", "activation": -5.81},
      {"smiles": "CC(C)[N+](C)(CCOC(=O)C1c2ccccc2Oc2ccccc21)C(C)C", "activation": 0.875},
      {"smiles": "COc1ccc(CN(CCN(C)C)c2ccccn2)cc1", "activation": 1.25},
      {"smiles": "CNC1(C)C2CCC(C2)C1(C)C", "note": "(stereo not given)", "activation": 0.375},
      {"smiles": "CCOC(=O)C1=C(C)NC(C)=C(C(=O)OC)C1c1cccc(Cl)c1Cl", "note": "(stereo not given)", "activation": 1.12},
      {"smiles": "Nc1nc(N)c2nc(-c3ccccc3)c(N)nc2n1", "activation": -0.0625},
      {"smiles": "CC1=C(C)C(=O)C(CCCCC#CCCCC#CCO)=C(C)C1=O", "activation": -4.88},
      {"smiles": "COc1cc(Cc2cnc(N)nc2N)cc(OC)c1OC", "activation": 0.312},
      {"smiles": "C[C@]12CCC(=O)C=C1CC[C@@H]1[C@@H]2C(=O)C[C@@]2(C)[C@H]1CC[C@]2(O)C(=O)CO", "activation": -0.125}
    ]}
  ]
}
